Rows were chosen to be rich in hits. Some 7.4% of all compounds tested hit in one or more screens of this group.
SMN2 splice enh: enhancers of SMN2 splice variant expression; HEK293 SMN2-luciferase splicing reporter, luminescence, 30-36 h; Potency, µM (highest dose often 46.1 µM), inactives show at the top dose activity change, positive = activation, usual class: activators; actives 2.8% (n = 210,000); further: % of control where 0% means no effect; nearly all actives have a fitted effect of over 55% in size
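HEK293 cells carry an SMN2 minigene-luciferase reporter in which exon 7 inclusion puts luciferase in frame. Cells were seeded at 2000 cells/well, attached for 10-12 hours, then exposed to compounds for 30-36 hours at 37C before ONE-Glo luminescence.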
ELG1 genotox: induces genotoxicity in HEK293T cells with luciferase-tagged ELG1; HEK293T ELG1-luciferase reporter, luminescence, 16 h; Potency, µM (top dose mostly 46 µM), for the others: at the highest dose activity change, positive = activation, usual class: activators; actives 1.3% (n = 330,000); AID 504466; further: % of control where 0% means no effect; nearly all actives have a fitted effect of over 60% in size
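After overnight (16 hr) compound treatment at 37 °C, ELG1-luciferase HEK293T cells were lysed with ONE-Glo; luminescence quantified 30 min later at room temperature.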
FLuc modulator: counter-screen for miR-21 project: firefly luciferase inhibitors or activators; actives 6.9% (n = 360,000); P08659; purified FLuc, Km substrates, luminescence inhibition; AID 588342; Potency, µM (series often up to 57.5 µM), inactives show at the top dose activity change, negative = inhibition, most hits filed as inhibitors;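 further: plate controls were vehicle for no effect and reference inhibitor for full effect; nearly all actives have a fitted effect of over 55% in size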
Target sequence (P08659 whole entry, looked up): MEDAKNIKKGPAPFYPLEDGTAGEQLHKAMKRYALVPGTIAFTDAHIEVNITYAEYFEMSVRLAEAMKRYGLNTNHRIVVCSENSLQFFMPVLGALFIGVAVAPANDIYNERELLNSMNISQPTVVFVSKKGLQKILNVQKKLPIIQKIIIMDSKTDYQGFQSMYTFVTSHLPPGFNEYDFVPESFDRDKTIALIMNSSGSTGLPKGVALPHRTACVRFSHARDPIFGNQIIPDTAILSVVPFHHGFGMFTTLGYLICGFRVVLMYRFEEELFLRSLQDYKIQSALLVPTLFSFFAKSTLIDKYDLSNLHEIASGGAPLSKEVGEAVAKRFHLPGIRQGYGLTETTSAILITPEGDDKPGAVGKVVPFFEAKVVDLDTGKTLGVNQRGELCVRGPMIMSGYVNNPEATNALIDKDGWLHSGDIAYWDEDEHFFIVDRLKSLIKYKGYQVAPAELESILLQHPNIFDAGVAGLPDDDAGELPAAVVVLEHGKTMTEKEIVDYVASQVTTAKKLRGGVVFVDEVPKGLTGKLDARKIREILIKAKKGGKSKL
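Purified P. pyralis luciferase (10nM final) with 10uM D-luciferin and 10uM ATP (Km levels) in 50mM Tris acetate pH 7.5, 10mM Mg acetate, 0.01% Tween-20, 0.05% BSA; qHTS 6-point titration, ~60 µM downward; luminescence read.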
Rab9 promoter act: activates the Rab9 promoter | Huh7 Rab9 promoter-luciferase reporter, luminescence, 24 h | Potency, µM (highest dose often 9.22 µM), without a hit: top-dose activation, negative = inhibition, most hits filed as activators | actives 2.8% (n = 320,000) | AID 485297; further: % of control where 0% means no effect; nearly all actives have a fitted effect of over 60% in size
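Cells were plated at 1500 per well in reduced-serum medium with 10% FBS and left 2 h. Compound in DMSO was then added for 24 h at 37 °C. Reporter signal was read by luminescence after 10 min with luciferase detection reagent.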
NPC1 promoter act: activators of NPC1 promoter; Huh7 NPC1 promoter luciferase reporter, 24 h; actives 2.4% (n = 320,000); Potency, µM (series often up to 9.22 µM), for the others: at the highest dose activation, usual class: activators; further: % of control where 0% means no effect; nearly all actives have a fitted effect of over 60% in size
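Readout is luciferase luminescence, reflecting NPC1 promoter activation in stably transfected Huh7 cells after 24 h compound exposure at 37 °C in reduced-serum medium with 10% FBS.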
Numbers without * were called inactive; ? = inconclusive; / = not tested or not shown; [ ] = another dose, or the depositor's remark. The call rests on the fitted dose curve; in most records, active means well fitted curve in the direction sought with a large enough effect; inconclusive means small, poorly fitted or top-dose-only effect, or another doubt; inactive means no such curve, though single readings can be large; an effect the other way counts as inactive or inconclusive. Potency means the concentration at half of the fitted maximal effect.

SMILES | SMN2 splice enh | ELG1 genotox | FLuc modulator | Rab9 promoter act | NPC1 promoter act
O=C(c1cc(-c2cccc(Cl)c2)on1)N1CCCCC1 | 10.4% | / | 21.3µM* | / | /
CCN(CC)c1ccc(/C=N/N2C(=O)c3ccccc3C2=O)cc1 | -14.9% | -0.2% | 4.26µM* | -1.9% | -0.3%
CCCCC(=O)N(CCOC)c1nnc(-c2ccc(OC)cc2)s1 | ? | 0.3% | 6.6%[2.3 µM] | 3.1% | 1.5%
Cn1cc(S(=O)(=O)c2ccccc2)c(=O)c2cc(F)c(N3CCN(c4ccccc4)CC3)cc21 | / | / | -0.8% | / | /
O=C(Cn1cnc2ccccc2c1=O)Nc1ccc(N2CCOCC2)cc1 | 6.8% | 0.3% | -2.6% | 4.3% | -3.5%
CC(C)(C)c1ccc(-c2nc(C#N)c(NCc3ccncc3)o2)cc1 | / | ? | 6.01µM* | ? | 16.1%
CCc1ccc(OCC(=O)O/N=C(\N)c2ccccn2)cc1 | / | 7.3µM* | 9.53µM* | 3.16µM* | 3.16µM*
CS(=O)(=O)N1CCC2(CCCN(Cc3ccc(C#N)cc3)C2)CC1 | -17.1% | / | / | / | /
COc1ccccc1-c1ccc(NC2CCCCC2)nn1 | 10µM* | ? | 7.57µM* | ? | ?
C#CCNC(=O)C1=C[C@@H](C2CCCCC2)C[C@@H](OCc2ccc(CO)cc2)O1 | / | 5.5% | 15.1µM* | -5.0% | 0.9%
CC(C)(C)NC(=O)Nc1nnc(SCC(=O)NC2CCCCC2)s1 | / | 1.1% | 10.7µM* | 19.6% | 16.9%
Cc1cc(=O)[nH]c(N/N=C/c2c(C)nn(-c3ccccc3)c2C)n1 | -3.6% | -5.5% | -19.1% | -1.5% | -5.8%
COc1ccc(NC(=S)N2CCN(C(=O)c3ccccc3)CC2)cc1 | 2.7% | -4.4% | -0.1% | -8.3% | -1.0%
Cc1ccc(OCC(=O)Nc2cc(-c3nc4ccccc4[nH]3)ccc2C)c(C)c1 | 4.1% | / | -4.2% | / | /
CCc1ccc(-c2nc(CSCC(=O)NCc3ccco3)c(C)o2)cc1 | -85.1% | -5.6% | 23.9µM* | -15.7% | -14.5%
CC(=O)N1CCN(c2nc3ccc(Br)cc3s2)CC1 | / | ? | 15.1µM* | ? | 3.16µM*
Cn1ncc(Cl)c1C(=O)Nc1ccc2c(c1)OCO2 | / | 13.0% | -10.1% | 18.1% | 16.6%
O=C(NCCc1cccs1)c1ccc(Cl)cc1 | / | ? | 1.2µM* | 0.316µM* | 0.355µM*
CCCCOc1ccc(-c2ncc(C(=O)O)c(C)n2)cc1 | 14.1µM* | 11.6% | 2.39µM* | 0.562µM* | 0.501µM*
c1ccc(-c2nc(-c3cccnc3)cs2)cc1 | / | ? | 12µM* | ? | ?
Cc1ccc(Cn2ccc(NC(=O)c3noc4c3CCCCC4)n2)cc1 | -32.0% | 2.0% | ? | 0.7% | 16.3%
Cc1cccc(N2CCN(C(=O)c3ccc(Cl)c(NC4=NC5CS(=O)(=O)CC5S4)c3)CC2C)c1 (stereo not drawn) | / | -10.2% | 3.0% | -3.3% | -2.5%
O=C(Nc1ccc(Cl)cc1)Nc1ccc2c(c1)OCO2 | / | 4.11µM* | 2.13µM* | 1.78µM* | 1.12µM*
COc1ccc(NS(=O)(=O)c2ccc(-n3cccn3)cc2)cc1OC | / | / | -7.8% | / | /
COC(=O)c1ccccc1NC(=O)CCCn1c(=O)c2cccn2c2cccnc21 | / | / | -9.7% | / | /
SMILES | SMN2 splice enh | ELG1 genotox | FLuc modulator | Rab9 promoter act | NPC1 promoter act
Cc1nc2c(-c3ccccc3)cnn2c(N)c1-c1ccccc1 | / | ? | 0.213µM* | 16.2% | ?
COc1cccc(OCc2nc3ccccc3[nH]2)c1 | 12.6µM* | ? | 6.75µM* | 3.55µM* | 3.16µM*
Cc1ccsc1C(=O)N1CCc2ccccc2C1 | / | ? | ? | 18.1% | 5.3%
COC(=O)c1ccccc1NC(=O)CSc1nc2sc3c(c2c(=O)[nH]1)CCCC3 | 11.7% | / | ? | / | /
CC(Oc1ccccc1)C(=O)Nc1nc(-c2ccccn2)cs1 (stereo not drawn) | / | 15.5% | -26.0% | -16.6% | -15.4%
Cc1cc(C2=NNC(=NC3CC3)SC2)c(C)n1-c1c(C)n(C)n(-c2ccccc2)c1=O | -4.4% | -3.1% | -6.3% | -12.1% | 5.5%
S=c1[nH]nc(-c2ccc(Cl)cc2)n1CCCN1CCOCC1 | -11.9% | -0.4% | 3.0% | -2.4% | -2.7%
CCOc1ccc(C(=O)/C=C/c2ccc(SC)cc2)cc1 | -6.5% | 0.0% | 5.36µM* | -0.9% | 0.7%
CCC(=O)Nc1ccc2c(c1)ncn2CCc1ccccc1 | / | 9.8% | -11.0% | -3.8%[1.84 µM] | 3.4%
O=C(CSc1nnc2ccccn12)NNC(=O)c1ccc(Br)cc1 | 7.0% | -0.1% | -3.3% | -4.7% | 0.3%
N/C(=N\OC(=O)c1ccccc1Cl)c1cccnc1 | 15.8µM* | ? | 4.26µM* | ? | 3.55µM*
O=C(NC1CCCCC1)c1noc2c1CCCCC2 | 12.6µM* | 9.2µM* | 9.53µM* | 2.51µM* | 2.24µM*
COc1cc(NC(=O)c2csc3c2CCCC3)ncn1 | 12.6µM* | 4.11µM* | 3.38µM* | 3.55µM* | 3.55µM*
CCCOc1cccc(C2C(C(=O)c3ccc(C)o3)=C(O)C(=O)N2c2nc(C)c(C(C)=O)s2)c1 (stereo not drawn) | / | 15.5% | -1.1% | 2.8% | 1.4%
COCCn1c(C)cc(C2=NNC(=Nc3ccccc3F)SC2)c1C | -31.0% | ? | 0.536µM* | 0.4% | ?
COCCNC(=O)Nc1cc(C(=O)NCc2ccc(C(C)C)cc2)ccc1N1CCCC1 | / | / | -15.3% | / | /
COCCNC(=O)C1(CC(C)C)C=CCN1C(=O)c1ccccc1 (stereo not drawn) | 23.7% | / | / | / | /
C=C[C@@H](C)[C@](C)(O)c1ccccc1 | 0.1% | / | / | / | /
O=C(NCc1cccs1)c1ccccc1 | 11.6% | -2.6% | -1.8% | -2.9% | -1.7%
O=C(CSc1nc(Nc2ccccc2)nc(N2CCOCC2)n1)NC1CCCCC1 | / | -8.2% | 2.3% | -3.9% | -1.2%
O=C(NCC(=O)N(c1cccnc1)C(C(=O)NC1CCCC1)c1ccccc1F)c1ccco1 (stereo not drawn) | / | 12.5% | 1.6% | 3.5% | -6.9%
COc1ccc(S(=O)(=O)Nc2cccc(-c3ccc(N4CCC(C)CC4)nn3)c2)c(OC)c1 | / | / | 2.69µM* | / | /
Cc1ccc(OCC(=O)Nc2cccc3ccc(C)nc23)c(C)c1 | 0.8% | / | 0.0% | / | /
CC1CCC(NC(=O)CNC(=O)c2cccs2)CC1 (stereo not drawn) | / | ? | ? | 3.98µM* | ?
FCCCOc1ccc(-c2nccc(-c3ccc(Br)cc3)n2)cc1 | -12.4% | -0.4% | -2.2% | -4.3% | -0.7%
Cc1ccc(NC(=O)c2nnn(-c3ccc4c(c3)OCCO4)c2N)cc1 | / | ? | 10.7µM* | 5.62µM* | 2.24µM*

High-throughput results from PubChem BioAssay.
